Test results as given in the supplement of paper PMC6555819.

Columns and labels:
Assay in all cases: PBM binding z-score (relative to random genomic background probes); higher = stronger binding; sequences stand for … in GC…GCGATTGACAGCGTAGAATGAAGG
[1] = tested on: RARb homodimer (NR concentration 270 nM)
How it was run: (§1)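 Binding buffer was PBS pH 7.4 with 2% milk, 0.02% Triton X-100, 1 mM DTT, 0.2 mg/mL BSA and 0.4 mg/ml salmon testes DNA. In it, ligand-free nuclear receptor dimers were incubated 1 h on custom Agilent 4×180K protein-binding microarrays carrying double-stranded probes. Antibodies against each partner (one per run) detected binding, and z-scores were calculated against random background probes after regression normalization of scanned fluorescence.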

[2] = tested on: RARg:RXRa (NR concentration 270 nM, RXRa partner concentration 90 nM)
How it was run: as §1

[3] = tested on: RARg homodimer (NR concentration 270 nM)
How it was run: as §1

[4] = tested on: RXRa DBDmut IVT, anti-RXR (DBD mutation: RXRa K156A/R161A, NR concentration 90 nM)
How it was run: as §1

[5] = tested on: RXRa homodimer (NR concentration 180 nM)
How it was run: as §1

[6] = tested on: THRa:RXRa (NR concentration 90 nM, RXRa partner concentration 90 nM)
How it was run: as §1

[7] = tested on: THRa homodimer (NR concentration 90 nM)
How it was run: as §1

[8] = tested on: VDR homodimer (NR concentration 270 nM)
How it was run: as §1

Sequence | PBM binding z-score [1] | PBM binding z-score [2] | PBM binding z-score [3] | PBM binding z-score [4] | PBM binding z-score [5] | PBM binding z-score [6] | PBM binding z-score [7] | PBM binding z-score [8]
TTACCATGGTGAAGGTCGTTGATCCCTCTGTAGA | 0.835 | 0.184 | -0.00813 | -0.163 | 1.07 | 0.611 | -0.36 | 0.502
CGAACTACGTCAAGGACAGTGAATCTCCGCACGC | 0.242 | -0.205 | 0.151 | 0.114 | 0.0152 | 1.67 | 1.13 | 0.0374
ACTAGCAGGCCAAGTTTGGGTCAGTCAAACAAAG | 1.85 | 1.65 | 0.925 | -0.416 | 0.0586 | 1.62 | 0.427 | -0.265
CCTCGGAGGACAACAGGAGGTCAGAGCCGCCAGA | 3.53 | 3.51 | 3.53 | 0.0894 | 1.71 | 2.8 | 0.858 | 0.836
CCCACTGGGCCAAAGGTCATTGATTCCAATGCTC | 4.72 | 5.82 | 4.39 | 0.468 | 6.2 | 3.27 | 0.821 | 2.28
CCTTACGGGTCAAGGTTATTGCACGGGTGGTACG | 3.5 | 4.83 | 4.5 | 0.197 | 5.06 | 3.04 | 0.977 | 1.95
GCTGCTAGGTCAAATGATGGTCAGCTAAAGCTCG | 3.24 | 5.08 | 5.22 | 1.89 | 3.09 | 2.78 | 0.255 | -0.00739
CCTACTGGGCCAAGGGCATTGATCAGTCAAAGCA | 0.581 | 0.0127 | 0.289 | -1.17 | -0.4 | 0.178 | -0.634 | -0.245
GCATATAGGTAATACAAGGTGAACGTCCGATTGT | 0.986 | 0.615 | 0.716 | 0.418 | 0.745 | 4.18 | 1.38 | 0.386
TGAATGTGGTTATAAGATCAGGGAACGTTGCAAA | 0.38 | 0.101 | 0.404 | -0.35 | 0.0364 | 0.133 | 0.0859 | 0.37
AGAACGAGGGCAATGAGTTGAAAGCACGGGTGGC | 1.14 | 1.26 | 1.51 | 2.17 | 1.07 | 1.22 | -0.343 | 3
ATCTCTAGGTAAAAGTTCGGTGAATCCCGAGGAT | 0.446 | 0.536 | 0.526 | 0.2 | 0.463 | 0.583 | 0.177 | 0.68
TCATTTAGGTAAAGGTGAAAGTCGAACGATATGA | 1.52 | 1.74 | 1.44 | 0.874 | 2.07 | 2.01 | 0.0517 | 0.0443
GCGACTGGGGCATCAGCAGGTTACCATGACTTAA | 0.92 | 0.761 | 0.815 | -0.0631 | 0.124 | 0.654 | 0.00537 | -0.549
ATATATAGGTTAAGGGTCATTCAGGTTGGTTCGC | 4.27 | 4.98 | 4.04 | 2.17 | 6.8 | 3.86 | 2.03 | 4.9
GCCTATAGGTAATACAAGGTGAAAGTCCGATTGT | 0.782 | 0.406 | 0.334 | 0.0892 | 0.582 | 4.25 | 1.06 | -0.376
ACTATTAGTTGACCTAGGGCAACCGATACGACGC | 3.05 | 2.88 | 2.36 | 0.89 | 2.55 | 2.96 | 1.6 | 0.946
TAGCCTAGGTCATCGGCCAGTATACCACGCGAAC | 2.9 | 4.27 | 4.72 | 1.02 | 3.08 | 2.76 | 1.11 | 0.802
ATACCAAGGTGATCGTGAGGTCGTTGGTACTAAC | 1.55 | 2.1 | 0.722 | 0.424 | 1.5 | 3.39 | 2.22 | 2.96

Sequence | PBM binding z-score [1] | PBM binding z-score [2] | PBM binding z-score [3] | PBM binding z-score [4] | PBM binding z-score [5] | PBM binding z-score [6] | PBM binding z-score [7] | PBM binding z-score [8]
GTACCAAGGTGAATAGGTAGTTGATGAGTAGGCG | 0.555 | 0.67 | 0.626 | -0.423 | 0.629 | 1.14 | 0.657 | 0.0253
TCTAGTTGGTCACGGAGGTGACACACGACGGGTA | 1.71 | 1.6 | 1.86 | 0.0966 | 1.37 | 1.47 | 0.665 | 0.176
ACTCGGAGGACAAAGGTCAGCGCTACGCCAGTGA | 4.95 | 6.38 | 5.4 | 1.36 | 5.69 | 3.54 | 0.928 | 1.34
CCGACTGAGGCATAAGGTTACCATAAGCCAGCCC | 1.13 | 0.506 | 0.395 | 0.281 | 0.885 | 2.07 | 1.53 | 0.195
CAAGACAGGTGAAAGGTAACTCAGTCTGGTACGC | 0.906 | 1.58 | 0.784 | -0.244 | 2.35 | 1.2 | 0.0377 | -0.217
ACTCGGAGGACAAAAGTCAGAGCTACGCCAGTGA | 0.442 | 0.411 | 0.784 | 0.783 | 0.0563 | 0.186 | -0.517 | -0.631
GCTTACGGGTCAAAGGTTATAGCCTGAATAGAAT | 3.15 | 6.87 | 4.5 | 2.7 | 9.3 | 4.01 | -0.0478 | 1.65
CCTCGGAGGACAGAAGGTCTGAGCTGTCCGCTTT | -0.106 | -0.159 | 0.14 | -0.0896 | -0.825 | -0.0206 | -0.537 | -0.369
TCATATAGGTAAACAGGTGAAAGTCCGTAAGTTA | 0.747 | 0.484 | 0.254 | 1.68 | 1.04 | 0.795 | 0.578 | 0.358
CCGACTGGGGCATAAGGTTACCTTAAGCCAGCCC | 1.66 | 1.26 | 0.711 | -0.657 | 0.903 | 2.3 | 2.31 | -0.441
CAAACTAGGTCAAGCGGTCAAAGTCCGCTTCCCG | 4.55 | 5.64 | 6.19 | 1.57 | 4.04 | 3.23 | 0.992 | 1.5
CCTACTGGGCCATCAGGTCATTGAGATCAACGTT | 2.68 | 2.15 | 2.06 | 0.124 | 1.43 | 3.28 | 2.88 | 1.89
CGTCCAAGCTCATAGGAGGTCAGTGAAGACAGAT | 2.8 | 1.69 | 2.04 | 0.593 | 1.22 | 2.38 | 0.642 | 0.938
CAAACTAGGTCAAGAGGTCAAAATCCGCTTCCCG | 5.66 | 7.74 | 7.02 | 2.42 | 7.25 | 4.55 | 2.33 | 3.18
CAAACTAGGTCACGAAAGGTCAAACTCGAATGAC | 5.84 | 8.21 | 9.05 | 2.91 | 8.85 | 5.26 | 2.82 | 4.06
GCTAGTAGGCCATTTGGGTCACTCAATGACGGGC | 2.03 | 0.972 | 1.33 | 0.0324 | 0.766 | 1.75 | 0.382 | 0.26
TCATATAGGTAAAACGTGAAAGTCGGTGTGGTAA | -0.166 | 0.237 | -0.0627 | 1.62 | 0.564 | 0.025 | -0.0697 | 0.126
TAGCCTAGGTCATGCGGTCCAGTATAGTGTCGGC | 3.08 | 3.75 | 4.51 | 1.05 | 2.94 | 3 | 1.32 | 1.54
TCTATTTGGTCAAAGGTCACACACTCGAAATGCG | 5.34 | 7.07 | 6.16 | 2.49 | 7.9 | 4.24 | 2.77 | 2.96

Sequence | PBM binding z-score [1] | PBM binding z-score [2] | PBM binding z-score [3] | PBM binding z-score [4] | PBM binding z-score [5] | PBM binding z-score [6] | PBM binding z-score [7] | PBM binding z-score [8]
AATACAGGGGCATCGTAGGCCAGAGTACGCACAG | 1.13 | 0.978 | 1.23 | 0.834 | 0.784 | 2.47 | -0.358 | 1.15
CGTCAAAGTACAAGGTAACGTAACAGAAAGCAGC | 0.287 | 0.552 | 1.1 | 0.923 | 0.455 | 1.37 | 0.356 | -0.157
CCGACTGGGACAAGGTTACCATAACGCACAGCCA | 0.97 | 0.731 | 0.756 | -0.018 | 1.19 | 1.61 | 1.08 | -0.0253
CCGACTGGCGCAGAAAGGTTACCATACCATCCGG | 1.78 | 0.821 | 0.575 | -0.469 | 1.66 | 1.05 | -0.286 | -0.331
CAGCCTAGGTCAGGGTCAGTATAGGAGGAACGTT | 4.16 | 4.27 | 4.84 | 0.854 | 3.67 | 3.39 | 1.53 | 1.31
TAGCCTACGTCATTCAGGGGCCAGTATAGAAAGC | 0.534 | 0.54 | 0.097 | -0.122 | 0.286 | 0.215 | -0.39 | -0.343
CAAACTAGGTCAAGAGGTCGAAGTCCGCTTCCCG | 4.4 | 6.21 | 5.88 | 1.72 | 5.59 | 3.34 | 1.01 | 2.2
CCGGACAGGTGAAAGGTAACTCAGTCTGGTACGC | 0.991 | 1.57 | 0.863 | -0.0224 | 1.89 | 0.766 | 0.12 | 0.0749
TGTCAAAGTTCAAAGGGAACGTAAGTATCCACAC | 3.12 | 5.56 | 5.38 | 4.04 | 4.94 | 2.06 | -0.715 | 4.05
TCTCGGAGCACACGAAAGGTCAGAGCTCGACATC | 4.06 | 3.96 | 3.53 | 0.437 | 3.98 | 2.41 | -0.342 | -0.387
ATCTCTTGGTAAAGTTCAGTGAAAGATCGATAGA | 2.41 | 2.08 | 2.53 | 2.06 | 1.04 | 0.889 | 0.154 | 2.21
TCCGCTAGGTCAGTTGGTCAGCTAACGAGCTGCC | 2.85 | 2.77 | 3.75 | 0.733 | 1.01 | 1.27 | 0.178 | -0.514
CCTTACGGGTCAAGGTTCTAGCACGGGTGGTACG | 3.2 | 4.78 | 4.47 | 0.551 | 4.96 | 2.39 | 0.0737 | 1.51
CCTTGCAGGCCAATCTGGGTCACTCAAGGCTTGA | 2.28 | 1.15 | 1.42 | 0.233 | 0.742 | 3.61 | 0.612 | -0.0782
TCTGCTAGGTCAGTTCGTCAGCTAACGAGCTGCC | 1.84 | 2.16 | 3 | 0.634 | 0.516 | 1.2 | -0.388 | 0.389
ACTCGGAGTACAAAGGTCAGAGCTACGCCAGTGA | 4.27 | 5.22 | 4.7 | 2.11 | 5.37 | 2.64 | -0.258 | 1.63
GATACAGGGTCAGCTAAAGGCCAGAGTATGGAAA | 3.61 | 6.61 | 5.01 | 0.751 | 4.45 | 3.02 | 0.329 | 0.806
CAAACTAGGTCACCGGAAGGTCAAAGACCGCATG | 5.49 | 8.28 | 7.5 | 1.49 | 6.27 | 4.46 | 2.95 | 2.59
